# The whole screen tested about 53,000 compounds, of which about 900 (1.7%) showed an effect of 50% or more. Only a selection was taken, and strong results are over-represented in it overall.
# System: Mycobacterium tuberculosis
# Test: Cornell - Phenotypic assay to identify agents that inhibit growth of Mycobacterium tuberculosis
# Assay type: functional
# Design: scale not given: direction of the effect not stated beside the values
# Conditions: 10 mM as filed; unlikely as a test dose
row,Compound,Percent Effect
1,CSCCCNC(=O)C(c1ccccc1C)N(C)C (stereo not given),37.97%
2,COc1c(C)cnc(CN(C)C(=O)c2cccc(NC(N)=O)c2)c1C,25.72%
3,CCOCC1CN(S(=O)(=O)Cc2ccccc2)Cc2nccn2C1 (stereo not given),3.802%
4,COc1ccccc1OC1CN(C(=O)c2ccc(C(C)=O)s2)C1,-4.28%
5,O=C(NCc1ccccc1)NCc1nc(-c2ccncc2)n[nH]1,13.27%
6,CSCC(=O)Nc1nccn1Cc1ccc(Br)cc1,106.3%
7,O=C(NCCc1cc(N2CCOCC2)nc(N2CCCC2)n1)C1CC1,50.32%
8,COCC(=O)NCc1ccc(-c2ccccc2C(=O)O)cn1,56.05%
9,CCc1cccc(OCCN(C)C(=O)c2ccccc2NCC(=O)O)c1,10.74%
10,O=C(c1ccc[nH]1)N(Cc1ccc(O)cc1)CC1CC1,43.3%
11,CC(C)CC(C)NC1CCN(c2cccc(-c3cscn3)c2)CC1 (stereo not given),2.317%
12,CCc1ccc(CN(CCCn2ccnc2)Cc2ccc(C)s2)o1.O=C(O)CC(O)(CC(=O)O)C(=O)O,67.99%
13,O=C(NCc1ccccc1)N1CCC(Oc2ncccc2Br)CC1,-14.28%
14,CNc1[nH]nc(N)c1NC(=O)c1ccccc1,107.3%
15,COCc1nc2cc(NCc3ccc(C)o3)ccc2o1,107.3%
16,CCc1noc(CNc2ccc(C(=O)N3CCCC3)cc2C)n1,-69.23%
17,O=C(Nc1ccccc1OC1CCOC1)c1cc[nH]n1 (stereo not given),-18.84%
18,O=C(Nc1cccc2c1CCCC2)C1CCCN1c1nccs1 (stereo not given),-2.486%
19,CC(=O)N1CCC(c2n[nH]cc2-c2ccnc(N)c2)C1 (stereo not given),-32.92%
20,CCOCC(=O)Nc1ccc(N2CCSCC2)cc1C,35.44%
21,Cn1ccnc1CN1CCCN(C(=O)c2cccc(CC#N)c2)CC1,-5.317%
22,COCc1nn(Cc2ccc(Cl)s2)c(=O)o1,-31.25%
23,CCc1nnc(CN(C)c2cc(C)nc3c(C)c(C)nn23)o1,-22.97%
24,COCCCN(Cc1ccncc1)c1ncc(C#N)cc1Cl,15.37%
25,Cc1cc(NC(=O)N2CCOC(C(N)=O)C2)ccc1Br (stereo not given),15.45%

row,Compound,Percent Effect
1,COCC(O)CN(C)C(=O)NCc1ccc(-c2ccn[nH]2)cc1 (stereo not given),-4.972%
2,O=C(NCC1CCOC1)c1csc(-c2ccc(Cl)cc2)n1 (stereo not given),25.26%
3,CC(C)c1cc(C2CCCN2C(=O)CN2C(=O)OC(C)(C)C2=O)no1 (stereo not given),16.26%
4,O=C(O)C1CN(c2cccc(F)c2)CCO1 (stereo not given),-11.48%
5,Cc1nn2c(=O)/c(=C\c3cccs3)sc2nc1=O,10.56%
6,CCCN1CCC(Cc2noc(-c3cccnc3OC)n2)CC1,20.11%
7,CN(CCc1ncnn1-c1ccccc1Cl)C1CCS(=O)(=O)C1 (stereo not given),-16.6%
8,Cc1cc(NC(=O)c2ccc(N3CCOCC3)cc2)[nH]n1,29.03%
9,CCc1nc(CN(C)Cc2ncc(-c3cccs3)o2)cs1,22.49%
10,COc1cccc(CCC(=O)Nc2c(C)nn(C)c2C)c1OC,-11.78%
11,Cc1cccc(NC(=O)C2CC(=O)n3cnnc3S2)c1 (stereo not given),107.8%
12,Cc1[nH]/c(=N\C(=O)c2csc(NC3CCCC3)n2)sc1C,105%
13,Cc1nnc(NCc2ccc(Cl)cc2)o1,21.04%
14,N[C@@H](Cc1ccccc1)c1nnc(S(=O)(=O)Cc2ccccc2)o1,-19.29%
15,Cc1nc(C)n(CC2CCCN(Cc3ccc4c(c3)OCCO4)C2)n1 (stereo not given),7.597%
16,O=C(Nc1ccccc1)c1ccc(NCc2ccccc2CO)nn1,16.95%
17,NCc1n[nH]c(=O)n1-c1cccc(Cl)c1Cl,-49.88%
18,CN(C)C(=O)C1(C)CN(Cc2cn(C)c3ccc(F)cc23)CCO1 (stereo not given),20.08%
19,CN1C(=O)C2(CC(=O)Nc3[nH]ncc32)c2ccc(F)cc21 (stereo not given),10.37%
20,Oc1ccc(Cl)cc1CNCc1ccccc1Cl,26.21%
21,O=C(O)c1ccccc1-c1cnc(CNC(=O)C2CCOCC2)nc1,-26.12%
22,CCOC(=O)c1c(NC(=O)C2CCN(C(C)=O)CC2)sc(C)c1CC,0.6351%
23,N#Cc1nc(COc2ccc3c(c2)OCO3)oc1N1CCCC1,60.43%
24,CC(C)NC(=O)c1nc(COc2ccc3c(c2)OCO3)no1,22.39%
25,CCC(C)(C)n1nnnc1C(c1cccs1)N1CCc2ccccc21 (stereo not given),26.96%
